Assay outcomes deposited in PubChem by National Center for Advancing Translational Sciences (NCATS).
GLS inh: qHTS for Inhibitors of Glutaminase (GLS) | Glutaminase kidney isoform, mitochondrial (Homo sapiens), O94925 | GLS enzymatic activity, qHTS titration | Potency, µM (series often up to 45.5 µM), for the others: at the top dose activity change, negative = inhibition, most hits filed as inhibitors | actives 0.21% (n = 410,000) | AID 624170, 2012; note: potency is the fitted concentration of half-maximal effect
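Glutamate formation by hKGA was monitored fluorometrically using coupled glutamate oxidase, HRP and Amplex Red. Substrate was added as 1 mM L-glutamine solution; incubation was 30 min at RT after an initial read.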
PI4K2A block: qHTS for small molecular inhibitors of PI4K2A; actives 0.13% (n = 420,000); AID 1346378, 2018; Phosphatidylinositol 4-kinase type 2-alpha (Homo sapiens), Q9BTU6; purified PI4K2A, ADP-Glo luminescence, 1 h; stronger effect = lower value; activity change, negative = inhibition, % at 76.9 µM; in the data active = activity change below about -50%; inconclusive = mostly about -30% to -49%;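 note: -100% = wells without enzyme as full effect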
Target sequence (Q9BTU6 whole entry, looked up): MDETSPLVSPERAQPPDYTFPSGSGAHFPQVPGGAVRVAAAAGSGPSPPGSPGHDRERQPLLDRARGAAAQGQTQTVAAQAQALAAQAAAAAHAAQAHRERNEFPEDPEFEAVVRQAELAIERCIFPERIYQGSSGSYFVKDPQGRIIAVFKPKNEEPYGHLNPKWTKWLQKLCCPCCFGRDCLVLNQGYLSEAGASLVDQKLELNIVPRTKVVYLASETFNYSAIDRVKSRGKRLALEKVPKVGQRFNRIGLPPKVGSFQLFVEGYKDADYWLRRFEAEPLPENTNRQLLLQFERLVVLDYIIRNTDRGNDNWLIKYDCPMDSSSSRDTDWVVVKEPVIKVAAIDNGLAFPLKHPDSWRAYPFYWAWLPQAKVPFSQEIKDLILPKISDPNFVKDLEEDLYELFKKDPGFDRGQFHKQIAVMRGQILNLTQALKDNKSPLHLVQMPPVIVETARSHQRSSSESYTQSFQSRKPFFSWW
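PI4K2A activity was measured by ADP-Glo luminescence: enzyme (4 ug/mL stock) and phosphatidylinositol (1.2 mM stock) in Tris pH 7.5/MgCl2/EGTA/Triton X-100 buffer were reacted with ATP (300 microM stock) for one hour at ambient temperature.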
GCN5L2 inh: qHTS Assay for Inhibitors of GCN5L2; Histone acetyltransferase KAT2A (Homo sapiens), Q92830; GCN5L2 HAT assay, ThioGlo1 CoA-SH fluorescence; Potency, µM (highest dose often 58.9 µM), for inactives: at the top dose activity change, negative = inhibition, most hits filed as inhibitors; actives 0.21% (n = 390,000); note: potency is the fitted concentration of half-maximal effect
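Titration-based screen in which CoA formation is detected via maleimide probe ThioGlo1 (50uM) turning fluorescent on thiol reaction; substrates H3(1-25) 75uM and acetyl-CoA 70uM, GCN5L2 20nM, 20 min incubation at room temperature.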
VDR inh: Inhibitors of the vitamin D receptor (VDR): qHTS | actives 0.93% (n = 400,000) | Vitamin D3 receptor (Homo sapiens), P11473 | VDR-SRC2-3 peptide fluorescence polarization, 2 h | AID 504847, 2011 | Potency, µM, for the others: max response, negative = inhibition, most hits filed as inhibitors; note: potency is the fitted concentration of half-maximal effect
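After 23 nl compound addition and a short centrifugation, plates sat for 2 hours at ambient temperature; polarization of fluorescence then indicated loss of VDR binding to peptide SRC2-3.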
PLK1 PBD inh: qHTS for Inhibitors of PLK1-PDB (polo-like kinase 1 - polo-box domain): Primary Screen | Serine/threonine-protein kinase PLK1 (Homo sapiens), P53350 | Plk1 PBD binding of FITC phosphopeptide, fluorescence polarization | Potency, µM, without a hit: max response, negative = inhibition, usual class: inhibitors | actives 2.8% (n = 360,000) | AID 720504, 2013; note: potency is the fitted concentration of half-maximal effect; series mostly up to about 57 µM; nearly all actives have a fitted effect of over 65% in size
* = called active by the depositor; ? = inconclusive; . = no result shown; [ ] = another dose, or the depositor's remark. Rows were chosen to be rich in hits. Some 3.1% of all compounds tested hit in one or more screens of this group. Unless noted, calls come from the whole dose curve; as a rule, active = well fitted curve in the direction sought with a large enough effect; inconclusive = small, poorly fitted or top-dose-only effect, or another doubt; inactive = no such curve, though single readings can be large; an effect the other way counts as inactive or inconclusive. Unless noted, % is set by controls: 0 for no effect and ±100 for the full control effect.

SMILES	GLS inh	PI4K2A block	GCN5L2 inh	VDR inh	PLK1 PBD inh
COC(=O)c1cc(-c2ccccc2)sc1N	-8%	-6	0%	?	21µM*
COC(=O)c1ccccc1NC(=O)NCC1CCN(Cc2ccc(OC)cc2)CC1	.	2	.	.	.
O=[N+]([O-])c1ccc(NNC(=S)Nc2ccc(F)cc2)cc1	-22%	-14	-1%	?	12µM*
COc1ccc2cc(CCNS(=O)(=O)c3ccc(C)cc3)c(=O)[nH]c2c1	-2%	1	-10%	-21%	.
O=C(CNC(=O)c1nc[nH]c1C(=O)N1CCc2ccccc2C1)OCc1ccccc1	11%	-3	4%	79µM*	19µM*
CCOc1cccc(C2c3c(oc4ccc(F)cc4c3=O)C(=O)N2c2cc(C)ccn2)c1 (centres undefined)	-4%	0	14%	-5%	.
COc1ccc(-c2cn(-c3ccc(C)cc3)c(S(=O)(=O)CC(=O)Nc3ccc(F)cc3)n2)cc1	-1%	-5	-17%	?	.
CCOc1ccc(C(=O)OC(C)C(=O)N2CCN(Cc3ccccc3)CC2)cc1 (centres undefined)	-11%	15	3%	-8%	2%
COc1ccc(CCN(Cc2cc3cc(C)ccc3[nH]c2=O)C(C)=O)cc1OC	-7%	-4	1%	-11%	0%
CCCN1C(=O)c2ccc(C(=O)Nc3cc(C)ccc3O)cc2C1=O	?	-56*	-16%	5%	-4%
CCC(=O)NCC(=O)OCC(=O)c1ccccc1	25µM*	-14	3%	-26%	3µM*
O=C(Nc1ccc2nc(-c3ccco3)c(-c3ccco3)nc2c1)N1CCCC1	.	.	.	71µM*	.
O=C1CC(N(O)c2ccccc2)C(=O)N1c1cc(Cl)cc(Cl)c1 (centres undefined)	49%	0	-4%	0%	?
CCOC(=O)C(=NC1CCS(=O)(=O)C1)NNc1ccccc1Cl (centres undefined)	8%	-3	25%	-26%	27µM*
CC(=O)Nc1cccc(Oc2nc(C)cc(C)c2C#N)c1	-3%	-2	-9%	?	24µM*
Cn1c(=O)c2c(nc(N/N=C/c3ccncc3)n2Cc2ccccc2)n(C)c1=O	13µM*	-3	-3%	8%	-3%
O=C(CSc1nc(-c2ccccc2)cc(=O)[nH]1)N1CCc2ccccc21	?	5	-4%	?	3µM*
CCOC(=O)CNC(=O)O[C@@H]1C(=O)c2cc(OC)ccc2O[C@H]1c1ccc(OC)c(Br)c1	.	.	.	5%	.
CCc1nn(CC(=O)N2CCCCC2)c(=O)c2cc3sccc3n12	4%	-3	-2%	4%	.
COc1ccc(C2NC(=S)N3C(c4ccc(OC)c(OC)c4)NC(=S)N23)cc1OC (centres undefined)	1%	.	.	.	.
CCCCCC[C@H](CC)CN(C(=O)Oc1ccccc1)c1ccccc1	.	1	.	.	.
CCOC(=O)[C@H](CCc1ccccc1)NC(C)C(=O)N1CC2(CC1C(=O)O)SCCS2 (some centres undefined)	-2%	.	.	.	.
O=C(O)CCCC(=O)Nc1ccn(-c2ccccc2)n1	?	13	0%	-13%	11µM*
CCCCOC(=O)C(C)Nc1n[nH]c(=S)[nH]c1=O (centres undefined)	-20%	2	-4%	-15%	27µM*
COc1ccc(Cl)cc1C(=O)OCC(=O)c1c(N)n(C)c(=O)n(C)c1=O	0%	-71*	.	.	-6%
SMILES	GLS inh	PI4K2A block	GCN5L2 inh	VDR inh	PLK1 PBD inh
CCC(C)NC(=O)CNc1nnnn1-c1ccccc1 (centres undefined)	.	2	.	.	.
Cc1ncc(CO)c(/C=N/NC(=S)Nc2cccc(Cl)c2)c1O	-1%	-2	-3%	79µM*	21µM*
CCOc1cc(C2CC(=O)N3CN(C4CCCCC4)CSC3=C2C#N)ccc1O (centres undefined)	14%	-9	-12%	?	11µM*
COC(=O)c1sccc1NC(=O)c1cccc(OC)c1	19%	2	-3%[0.501 µM]	?	19µM*
COc1ccc(C(=O)Nc2ccc(S(=O)(=O)NC(C)=O)cc2)cc1[N+](=O)[O-]	3%	-3	-11%	-16%	-9%
CCN(CC)S(=O)(=O)c1ccc(O)c(NC(=O)c2cc(-c3cc(OC)c(OC)c(OC)c3)nc3ccccc23)c1	-8%	4	-9%	-23%	19µM*
